Hit rate of the full screen: of about 5,500 compounds, about 2,000 (36%) were called active. Roughly 18% stayed inconclusive and do not appear here. Cut-off read from the data, not from the text of the source: active = normalized growth mostly below about 0.91 (no sharp cut-off); inconclusive = no clear call, values can overlap the other calls; inactive = mostly above about 0.92. Some of the results follow.
Assay: chemical genetic growth profiling, strain panel (AID 1159580);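 note: tested at 20 µM; growth read once vehicle control cultures reached saturation at 30 °C; 1 = growth at the plate median or of vehicle wells; lower values mean less growth of the strain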
Conditions: growth OD
[1] = S. cerevisiae deletion strains, locus YAL013W, strain DEP1, stronger effect = lower value
[2] = S. cerevisiae deletion strains, locus YBR229C, strain ROT2, stronger effect = lower value
[3] = S. cerevisiae deletion strains, locus YDL101C, strain DUN1, stronger effect = lower value
[4] = S. cerevisiae deletion strains, locus YDL134C, strain PPH21, stronger effect = lower value
[5] = S. cerevisiae deletion strains, locus YDR150W, strain NUM1, stronger effect = lower value
[6] = S. cerevisiae deletion strains, locus YEL061C, strain CIN8, stronger effect = lower value
[7] = S. cerevisiae deletion strains, locus YGR078C, strain PAC10, stronger effect = lower value
[8] = S. cerevisiae deletion strains, locus YHR030C, strain SLT2, stronger effect = lower value
[9] = S. cerevisiae deletion strains, locus YHR087W, strain rtc3, stronger effect = lower value
[10] = S. cerevisiae deletion strains, locus YJR043C, strain POL32, stronger effect = lower value
[11] = S. cerevisiae deletion strains, locus YJR075W, strain HOC1, stronger effect = lower value
[12] = S. cerevisiae deletion strains, locus YKL190W, strain CNB1, stronger effect = lower value
[13] = S. cerevisiae deletion strains, locus YLR039C, strain RIC1, stronger effect = lower value
[14] = S. cerevisiae deletion strains, locus YLR058C, strain SHM2 (second series), stronger effect = lower value
[15] = S. cerevisiae deletion strains, locus YLR085C, strain ARP6, stronger effect = lower value
[16] = S. cerevisiae deletion strains, locus YLR262C, strain YPT6, stronger effect = lower value
[17] = S. cerevisiae deletion strains, locus YML094W, strain GIM5, stronger effect = lower value
[18] = S. cerevisiae deletion strains, locus YMR219W, strain ESC1, stronger effect = lower value
[19] = S. cerevisiae deletion strains, locus YMR263W, strain SAP30, stronger effect = lower value
[20] = S. cerevisiae deletion strains, locus YNL153C, strain GIM3, stronger effect = lower value
[21] = S. cerevisiae deletion strains, locus YNL298W, strain CLA4 (second series), stronger effect = lower value
[22] = S. cerevisiae deletion strains, locus YNL322C, strain KRE1, stronger effect = lower value
[23] = S. cerevisiae deletion strains, locus YNR030W, strain Alg12, stronger effect = lower value
[24] = S. cerevisiae deletion strains, locus YOL006C, strain TOP1, stronger effect = lower value
[25] = S. cerevisiae deletion strains, locus YPL055C, strain LGE1, stronger effect = lower value
[26] = S. cerevisiae deletion strains, locus YPL241C, strain CIN2, stronger effect = lower value
[27] = S. cerevisiae deletion strains, locus YPR135W, strain CTF4, stronger effect = lower value
[28] = S. cerevisiae deletion strains, locus YCL061C, strain MRC1, stronger effect = lower value
[29] = S. cerevisiae deletion strains, locus YMR307W, strain GAS1, stronger effect = lower value
[30] = S. cerevisiae deletion strains, locus YJL187C, strain SWE1, stronger effect = lower value

Measured: normalized growth

COC(=O)c1sccc1-c1ccc(C(C)=O)o1
inactive: [1] 0.956 | [2] 0.975 | [3] 0.953 | [4] 0.974 | [5] 0.982 | [6] 0.949 | [7] 0.947 | [8] 0.722 | [9] 0.97 | [10] 0.977 | [11] 0.956 | [12] 0.976 | [13] 0.945 | [14] 0.965 | [16] 0.961 | [17] 0.898 | [18] 0.978 | [19] 0.977 | [20] 0.982 | [21] 0.841 | [25] 0.974 | [26] 0.891 | [27] 0.773
active: [15] 0.751 | [22] 0.935 | [23] 0.885 | [24] 0.727

CCOC(=O)Nc1ccsc1C(=O)OC
inactive: [1] 0.997 | [2] 1 | [28] 0.999 | [3] 0.988 | [4] 1 | [5] 0.975 | [6] 0.974 | [7] 0.986 | [8] 1 | [9] 1 | [10] 1 | [11] 0.986 | [12] 1 | [13] 0.983 | [14] 1 | [15] 0.988 | [16] 0.996 | [17] 0.985 | [18] 1 | [19] 1.02 | [29] 1.07 | [20] 0.987 | [21] 1.02 | [22] 0.983 | [23] 1.01 | [25] 0.981 | [26] 1.08 | [27] 0.947

COC(=O)C1=C(C)NC(C)=C(C(=O)OC)C1c1ccc(-c2ccsc2C(=O)OC)o1
inactive: [1] 1 | [2] 1 | [28] 0.989 | [3] 1 | [5] 0.941 | [6] 1.03 | [7] 0.994 | [8] 1.05 | [9] 0.985 | [30] 1.01 | [10] 0.994 | [11] 0.946 | [13] 1.05 | [14] 0.999 | [15] 0.992 | [16] 0.999 | [17] 1.01 | [18] 1 | [19] 1 | [29] 0.968 | [20] 0.99 | [21] 1.06 | [22] 0.991 | [23] 1.02 | [24] 1.06 | [25] 0.898 | [26] 0.862 | [27] 1

COC(=O)c1sccc1NC(=O)C1CC1
inactive: [1] 0.991 | [2] 1 | [3] 0.995 | [5] 0.942 | [6] 0.979 | [7] 0.978 | [8] 1.01 | [9] 0.99 | [30] 0.977 | [10] 1.02 | [11] 0.99 | [13] 1.01 | [14] 0.976 | [15] 0.92 | [16] 1.07 | [17] 0.962 | [18] 0.981 | [19] 0.988 | [29] 1.06 | [20] 1.01 | [21] 1 | [22] 0.979 | [23] 0.989 | [24] 0.982 | [25] 0.97 | [26] 0.97 | [27] 1.03 | S. cerevisiae strains, strain wild type, stronger effect = lower value 0.992

COC(=O)c1sccc1-c1ccc(/C=C/[N+](=O)[O-])o1
active: S. cerevisiae deletion strains, locus YDL214C, strain PRR2, stronger effect = lower value 0.126 | S. cerevisiae deletion strains, locus YDR477W, strain SNF1, stronger effect = lower value 0.518 | S. cerevisiae deletion strains, locus YER123W, strain YCK3, stronger effect = lower value 0.155 | S. cerevisiae deletion strains, locus YER133W, strain GLC7, stronger effect = lower value 0.121 | S. cerevisiae deletion strains, locus YFL009W, strain cdc4, stronger effect = lower value 0.718 | S. cerevisiae deletion strains, locus YFR019W, strain FAB1, stronger effect = lower value 0.154 | S. cerevisiae deletion strains, locus YGR040W, strain KSS1, stronger effect = lower value 0.551 | S. cerevisiae deletion strains, locus YGR052W, strain FMP48, stronger effect = lower value 0.268 | [8] 0.0849 | S. cerevisiae deletion strains, locus YHR079C, strain IRE1, stronger effect = lower value 0.113 | S. cerevisiae deletion strains, locus YHR082C, strain KSP1, stronger effect = lower value 0.178 | S. cerevisiae deletion strains, locus YHR205W, strain SCH9, stronger effect = lower value 0.509 | S. cerevisiae deletion strains, locus YJL095W, strain BCK1, stronger effect = lower value 0.126 | S. cerevisiae deletion strains, locus YJL157C, strain FAR1, stronger effect = lower value 0.14 | S. cerevisiae deletion strains, locus YJR066W, strain TOR1 (second series), stronger effect = lower value 0.0869 | S. cerevisiae deletion strains, locus YJR066W, strain TOR1, stronger effect = lower value 0.103 | S. cerevisiae deletion strains, locus YKL067W, strain YNK1, stronger effect = lower value 0.185 | S. cerevisiae deletion strains, locus YLR113W, strain HOG1, stronger effect = lower value 0.181 | S. cerevisiae deletion strains, locus YLR133W, strain CKI1, stronger effect = lower value 0.638 | S. cerevisiae deletion strains, locus YLR403W, strain SFP1, stronger effect = lower value 0.517 | S. cerevisiae deletion strains, locus YML070W, strain DAK1, stronger effect = lower value 0.111 | S. cerevisiae deletion strains, locus YMR205C, strain PFK2 (second series), stronger effect = lower value 0.704 | S. cerevisiae deletion strains, locus YNL020C, strain ARK1, stronger effect = lower value 0.702 | S. cerevisiae deletion strains, locus YNL183C, strain NPR1, stronger effect = lower value 0.0989 | S. cerevisiae deletion strains, locus YOL136C, strain PFK27, stronger effect = lower value 0.107 | S. cerevisiae deletion strains, locus YOR231W, strain MKK1, stronger effect = lower value 0.135 | S. cerevisiae deletion strains, locus YPL031C, strain PHO85, stronger effect = lower value 0.25 | S. cerevisiae deletion strains, locus YPL153C, strain RAD53, stronger effect = lower value 0.0913 | S. cerevisiae deletion strains, locus YPL204W, strain HRR25, stronger effect = lower value 0.091 | S. cerevisiae deletion strains, locus YPL256C, strain CLN2, stronger effect = lower value 0.147
inactive: S. cerevisiae deletion strains, locus YBL105C, strain PKC1, stronger effect = lower value 0.964 | S. cerevisiae deletion strains, locus YBR135W, strain CKS1, stronger effect = lower value 0.96 | S. cerevisiae deletion strains, locus YBR136W, strain MEC1, stronger effect = lower value 0.968 | S. cerevisiae deletion strains, locus YBR160W, strain CDC28, stronger effect = lower value 0.952 | S. cerevisiae deletion strains, locus YDL017W, strain CDC7, stronger effect = lower value 0.974 | S. cerevisiae deletion strains, locus YDL028C, strain MPS1, stronger effect = lower value 0.959 | S. cerevisiae deletion strains, locus YDL108W, strain KIN28, stronger effect = lower value 0.965 | S. cerevisiae deletion strains, locus YDR052C, strain DBF4, stronger effect = lower value 0.981 | S. cerevisiae deletion strains, locus YDR226W, strain ADK1, stronger effect = lower value 0.961 | S. cerevisiae deletion strains, locus YFR003C, strain YPI1, stronger effect = lower value 0.966 | S. cerevisiae deletion strains, locus YFR028C, strain CDC14, stronger effect = lower value 0.978 | S. cerevisiae deletion strains, locus YGR092W, strain DBF2, stronger effect = lower value 0.874 | S. cerevisiae deletion strains, locus YIL147C, strain SLN1, stronger effect = lower value 0.964 | S. cerevisiae deletion strains, locus YJL128C, strain PBS2, stronger effect = lower value 0.907 | S. cerevisiae deletion strains, locus YJR016C, strain ILV3, stronger effect = lower value 0.974 | S. cerevisiae deletion strains, locus YKL048C, strain ELM1, stronger effect = lower value 0.939 | S. cerevisiae deletion strains, locus YKL101W, strain HSL1, stronger effect = lower value 0.886 | S. cerevisiae deletion strains, locus YKL203C, strain TOR2, stronger effect = lower value 0.893 | S. cerevisiae deletion strains, locus YNL006W, strain LST8, stronger effect = lower value 0.958 | S. cerevisiae deletion strains, locus YNL207W, strain RIO2, stronger effect = lower value 0.977 | S. cerevisiae deletion strains, locus YNL307C, strain MCK1 (second series), stronger effect = lower value 0.823 | S. cerevisiae deletion strains, locus YOR061W, strain CKA2, stronger effect = lower value 0.729 | S. cerevisiae deletion strains, locus YOR119C, strain RIO1, stronger effect = lower value 0.875 | S. cerevisiae deletion strains, locus YOR329C, strain SCD5, stronger effect = lower value 0.965 | S. cerevisiae deletion strains, locus YPL209C, strain IPL1, stronger effect = lower value 0.969 | S. cerevisiae deletion strains, locus YPR025C, strain CCL1, stronger effect = lower value 0.955 | S. cerevisiae deletion strains, locus YPR106W, strain ISR1, stronger effect = lower value 0.959 | S. cerevisiae deletion strains, locus YPR111W, strain DBF20, stronger effect = lower value 0.961 | S. cerevisiae deletion strains, strain NNK1, stronger effect = lower value 0.963

COC(=O)C1C2CC3c4[nH]c5cc(OC)ccc5c4CCN3CC2CC(OC(=O)c2cc(OC)c(OC)c(OC)c2)C1OC (configuration not stated)
inactive: [1] 0.996 | S. cerevisiae deletion strains, locus YAL040C, strain CLN3, stronger effect = lower value 1.07 | S. cerevisiae deletion strains, locus YDR363W, strain ESC2, stronger effect = lower value 1 | S. cerevisiae deletion strains, locus YER002W, strain NOP16, stronger effect = lower value 0.99 | [11] 1 | [19] 1 | S. cerevisiae deletion strains, locus YNL128W, strain TEP1, stronger effect = lower value 0.98 | S. cerevisiae deletion strains, locus YNL175C, strain NOP13, stronger effect = lower value 1 | S. cerevisiae deletion strains, locus YNL197C, strain WHI3, stronger effect = lower value 0.989 | S. cerevisiae deletion strains, locus YNL224C, strain SQS1, stronger effect = lower value 1.04 | S. cerevisiae deletion strains, locus YOR083W, strain WHI5 (second series), stronger effect = lower value 0.934 | [25] 1.02

— PubChem BioAssay AID1159580 (chemical genetic matrix, 2015)
